The test is described as follows: cytotoxicity in primary umbilical vein endothelium – cell-based, Alamar Blue fluorescence, 8-48 h, dry powder, cytotoxicity control for HRAS target identification, late-stage follow-up (AID 720612).

Results filed as inconclusive are left out. Active and inactive are the calls of the source.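 How the source made its calls: active means compounds whose fitted half-maximal viability loss lies within twice the top dose at every treatment time; inconclusive means the three treatment times give differing calls; inactive means inactive at every treatment time.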

Experimental findings from PubChem BioAssay AID720612 (Broad Institute, 2013) are described below.

For `Cc1onc(C(=O)N2CCN(C(c3ccncc3)c3ccncc3)CC2)c1[N+](=O)[O-]`, the compound was called inactive. For the compound `CCC(=O)N(c1ccc(OC)c(Cl)c1)C(C(=O)NCCc1ccccc1)c1cccs1` (configuration not stated), the outcome was inactive.
